Reference: PubChem BioAssay (EPA / NIEHS)
Activity calls are given as the source filed them. Rule for the calls: active = hit-call score of the fitted dose curve at least 0.9, where 1 is the maximum; inactive = score below 0.9.

What was measured:
Details in all cases: mRNA level, 48 h; actives raise or lower the signal
[1] = read-out: Cytochrome P450 3A7 (Homo sapiens) (UniProt P24462); test: LTEA_HepaRG_CYP3A7: Life Technologies and Expression Analysis (LTEA) Assay for CYP3A7 using HepaRG (AID 2283492)
In short: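 HepaRG cells plated 48 h, then dosed in serum-free induction medium for 48 h at 8 concentrations (top 100 uM, half-log steps, 0.5% DMSO). CYP3A7 mRNA by qRT-PCR, normalised to ACTB/GAPDH/POLR2A; bidirectional fit versus DMSO.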

[2] = read-out: Fatty Acid-Binding Protein 1 (FABP1), FABP1 (gene 2168); test: LTEA_HepaRG_FABP1: Life Technologies and Expression Analysis (LTEA) Assay for Fatty Acid-Binding Protein 1 (FABP1) using HepaRG (AID 2283494)
In short: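 Values reflect bidirectional concentration-response fitting of FABP1 mRNA change against 0.5% DMSO controls. Human HepaRG cultures received eight half-log doses (top 100 uM) for 48 h; expression quantified by TaqMan qRT-PCR with housekeeping-gene normalization.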

[3] = read-out: Cytochrome P450 4A22 (Homo sapiens) (UniProt Q5TCH4); test: LTEA_HepaRG_CYP4A22: Life Technologies and Expression Analysis (LTEA) Assay for Cytochrome P450 4A22 (CYP4A22) using HepaRG (AID 2283495)
In short: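 qRT-PCR of CYP4A22 mRNA (Fluidigm TaqMan, normalized to three housekeeping genes) after 48 h chemical exposure of HepaRG cells; 8-point half-log series, top 100 uM, 0.5% DMSO vehicle. Bidirectional curve fitting vs DMSO baseline.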

[4] = read-out: Cytochrome P450 7A1 (Homo sapiens) (UniProt P22680); test: LTEA_HepaRG_CYP7A1: Life Technologies and Expression Analysis (LTEA) Assay for Cytochrome P450 7A1 (CYP7A1) using HepaRG (AID 2283496)
In short: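 HepaRG, 48 h exposure, 8-pt half-log series from 100 uM, 0.5% DMSO vehicle, duplicates. Readout: TaqMan qRT-PCR mRNA vs three housekeeping genes; bidirectional curve fit against DMSO baseline.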

[5] = read-out: Glutathione S-Transferase (GSTA2), GSTA2 (gene 2939); test: LTEA_HepaRG_GSTA2: Life Technologies and Expression Analysis (LTEA) Assay for Glutathione S-Transferase (GSTA2) using HepaRG (AID 2283497)
In short: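 Oxidative-stress marker GSTA2 is quantified by TaqMan qRT-PCR in HepaRG cultures treated 48 h across an eight-point range to 100 uM. Expression is normalized to endogenous controls and compared with 0.5% DMSO vehicle.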

[6] = read-out: Glutamate-cysteine ligase catalytic (GCLC), GCLC (gene 2729); test: LTEA_HepaRG_GCLC: Life Technologies and Expression Analysis (LTEA) Assay for Glutamate-cysteine ligase catalytic (GCLC) using HepaRG (AID 2283498)
In short: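 Oxidative-stress marker GCLC is measured as mRNA change in human HepaRG liver cells after 48 h chemical treatment in 0.5% DMSO, eight concentrations from 100 uM. Activity is fitted bidirectionally against vehicle.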

[7] = read-out: growth arrest and DNA damage 45 (GADD45G), GADD45G (gene 10912); test: LTEA_HepaRG_GADD45G: Life Technologies and Expression Analysis (LTEA) Assay for growth arrest and DNA damage 45 (GADD45G) using HepaRG (AID 2283499)
In short: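 Differentiated human HepaRG cells in serum-free induction medium were exposed for 48 h to 8 half-log concentrations up to 100 uM in 0.5% DMSO, in duplicate. GADD45G mRNA was measured by TaqMan qRT-PCR, normalised to ACTB, GAPDH and POLR2A, and fitted bidirectionally against DMSO.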

[8] = read-out: Glutamate-cysteine ligase regulatory (GCLM), GCLM (gene 2730); test: LTEA_HepaRG_GCLM: Life Technologies and Expression Analysis (LTEA) Assay for Glutamate-cysteine ligase regulatory (GCLM) using HepaRG (AID 2283500)
In short: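 Endpoint is GCLM transcript level by qRT-PCR, normalized to three housekeeping genes, after 48 h chemical exposure of human HepaRG cells (0.5% DMSO vehicle, top 100 uM, half-log dilutions). Fitting was bidirectional relative to DMSO.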

[9] = read-out: Glutathione S-transferase M3 (GSTM3), GSTM3 (gene 2947); test: LTEA_HepaRG_GSTM3: Life Technologies and Expression Analysis (LTEA) Assay for Glutathione S-transferase M3 (GSTM3) using HepaRG (AID 2283501)
In short: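 Differentiated HepaRG cells in serum-free induction medium were exposed in duplicate for 48 h to 8 half-log concentrations up to 100 uM in 0.5% DMSO. GSTM3 mRNA was measured by TaqMan qRT-PCR, normalized to ACTB/GAPDH/POLR2A, and fitted bidirectionally versus DMSO.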

CYP3A5 (gene 1577) = test: LTEA_HepaRG_CYP3A5: Life Technologies and Expression Analysis (LTEA) Assay for CYP3A5 using HepaRG (AID 2283493)
In short: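 Human HepaRG hepatic cells receive 48 h chemical treatment at eight concentrations (half-log steps from 100 uM) in 0.5% DMSO. Expression of CYP3A5 is quantified by Fluidigm qRT-PCR and normalized to three reference genes.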

Measured: AC50

Cytochrome P450 3A7 (Homo sapiens), sequence (P24462 whole entry, looked up): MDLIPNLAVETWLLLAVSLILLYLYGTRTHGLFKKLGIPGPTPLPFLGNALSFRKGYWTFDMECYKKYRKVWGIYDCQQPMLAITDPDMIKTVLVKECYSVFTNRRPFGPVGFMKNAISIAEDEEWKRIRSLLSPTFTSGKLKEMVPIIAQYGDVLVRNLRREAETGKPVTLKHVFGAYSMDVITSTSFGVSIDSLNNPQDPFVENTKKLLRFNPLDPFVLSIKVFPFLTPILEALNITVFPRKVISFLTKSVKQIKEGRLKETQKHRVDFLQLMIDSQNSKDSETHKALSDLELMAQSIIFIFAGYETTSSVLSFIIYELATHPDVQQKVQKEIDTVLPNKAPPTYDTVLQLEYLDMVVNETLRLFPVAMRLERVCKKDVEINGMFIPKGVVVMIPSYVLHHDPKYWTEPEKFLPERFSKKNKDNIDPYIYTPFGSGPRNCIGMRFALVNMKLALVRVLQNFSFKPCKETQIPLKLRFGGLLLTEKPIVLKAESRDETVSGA

C[N+](C)(C)CC1CO1 (stereo unspecified)
not listed: CYP3A5 (gene 1577)
inactive: all other assays above

O=C(O)C1C2CCC(O2)C1C(=O)O (stereo unspecified)
inactive: [6] | [7] | [8] | [9]
active: [1] 61.1 µM | [2] 77.9 µM | [3] 50 µM | [4] 71.5 µM | [5] 72.4 µM

Brc1ccc(Oc2ccccc2)cc1
not listed: CYP3A5 (gene 1577)
inactive: all other assays above

Cn1cc(-c2ccccc2)c(=O)c(-c2cccc(C(F)(F)F)c2)c1
active: [1] 1.52 µM | [7] 50 µM
not listed: CYP3A5 (gene 1577)
inactive: all other assays above

Clc1ccc(Cl)c(Cl)c1
active: [4] 50 µM | [5] 84 µM | [6] 9.92 µM
not listed: CYP3A5 (gene 1577)
inactive: all other assays above

Nc1ccc(N=Nc2ccccc2)cc1
active: CYP3A5 (gene 1577) 14.2 µM | [2] 21.4 µM | [3] 13.3 µM | [4] 16.4 µM | [5] 15.1 µM | [6] 7.79 µM | [7] 15.6 µM | [9] 13.2 µM
inactive: [8]

CO[C@@H]1[C@H](OC(=O)NC(=O)CCl)CC[C@]2(CO2)[C@H]1[C@@]1(C)O[C@@H]1CC=C(C)C
active: [2] 1.96 µM
not listed: CYP3A5 (gene 1577)
inactive: all other assays above

C1=Cc2cccc3cccc1c23
not listed: CYP3A5 (gene 1577)
inactive: all other assays above

Clc1ccc(C(c2ccc(Cl)cc2)C(Cl)(Cl)Cl)cc1
active: [2] 50 µM | [3] 50 µM | [7] 16.7 µM
not listed: [1] | CYP3A5 (gene 1577)
inactive: all other assays above

CCC12COCN1COC2
not listed: CYP3A5 (gene 1577)
inactive: all other assays above

O=[N+]([O-])c1ccc(Oc2ccc(Cl)cc2Cl)cc1
active: [1] 2.45 µM | [6] 27.1 µM | [8] 50 µM
not listed: CYP3A5 (gene 1577)
inactive: all other assays above

CN(C)c1ccccc1
not listed: CYP3A5 (gene 1577)
inactive: all other assays above

c1ccc2c(c1)oc1ccccc12
not listed: CYP3A5 (gene 1577)
inactive: all other assays above

Nc1ccc([N+](=O)[O-])cc1
not listed: CYP3A5 (gene 1577)
inactive: all other assays above

CCCCCOC(=O)c1ccccc1C(=O)OCCCCC
active: [3] 79.7 µM
not listed: CYP3A5 (gene 1577)
inactive: all other assays above

OCCCBr
not listed: CYP3A5 (gene 1577)
inactive: all other assays above

CCC[CH2][Sn]([Cl])([CH2]CCC)[CH2]CCC
active: [1] 0.377 µM | [2] 2.31 µM | [5] 1.67 µM | [6] 50 µM | [7] 5.56 µM
inactive: [8] | [9]

Nc1ccc(Cl)cc1N
active: CYP3A5 (gene 1577) 17.3 µM | [2] 28.2 µM | [3] 29.7 µM | [4] 23.1 µM | [5] 27.9 µM | [6] 32.6 µM | [7] 38.8 µM
inactive: [8] | [9]

Nc1ccc(Oc2ccc(N)cc2)cc1
active: [2] 50 µM
not listed: CYP3A5 (gene 1577)
inactive: all other assays above

CCNS(=O)(=O)C(F)(F)C(F)(F)C(F)(F)C(F)(F)C(F)(F)C(F)(F)C(F)(F)C(F)(F)F
inactive: [1] | [6] | [8] | [9]
active: [2] 59.3 µM | [4] 48.2 µM | [5] 48.2 µM | [7] 36.6 µM

C[C@]12C=CC3=C4CCC(=O)C=C4CC[C@H]3[C@@H]1CC[C@@H]2O
inactive: [5] | [6] | [9]
active: [2] 47.7 µM | [7] 60.9 µM | [8] 79 µM

CCOC(=O)[C@]1(c2ccccc2)Oc2ccccc2[C@@H]1N
active: [1] 85.4 µM | [2] 90.1 µM | [3] 71.6 µM | [4] 90.5 µM | [5] 76.1 µM | [6] 82.4 µM | [7] 87.9 µM | [8] 76.9 µM
inactive: [9]
